Data taken from PubChem BioAssay (EPA / NIEHS).
Activity calls are given as the source filed them. How the source made its calls: active means hit-call score of the fitted dose curve at least 0.9, where 1 is the maximum; inactive means score below 0.9.

Assays:
[1] = APR_HepG2_P-H2AX_72hr: Apredica 72-hour HepG2 Assay for H2AX Phosphorylation (AID 2282916); settings: imaging, actives raise or lower the signal;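 further: phospho-histone H2A.x immunostain intensity per cell marking DNA damage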
Outline: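 HepG2 cells treated 72 h at 0.39–200 uM, 0.5% DMSO final, duplicates. Formaldehyde-fixed, Triton-permeabilised, immunostained for phospho-H2A.x with Hoechst; fluorescence imaged at 20x, bidirectional fit versus DMSO.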

[2] = APR_HepG2_MitoMembPot_72hr: Apredica 72-hour HepG2 Assay for Mitochondrial Membrane Potential (AID 2282917); settings: imaging, actives raise or lower the signal
Outline: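 HepG2 cells dosed 72 hr with compound at 0.39–200 uM in duplicate, 0.5% v/v DMSO final. Mitochondria stained with 250 nM MitoTracker Red CMXRos for 30 min before formaldehyde fixation, imaged by high-content fluorescence; bidirectional fit versus DMSO.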

[3] = APR_HepG2_MitoticArrest_72hr: Apredica 72-hour HepG2 Assay for Mitotic Arrest (AID 2282918); settings: high-content imaging, actives raise or lower the signal
Outline: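 Read-out is phospho-histone H3 immunofluorescence with Hoechst nuclear segmentation, imaged at 20x. Human HepG2 liver cells received ten concentrations (0.39–200 uM, final DMSO 0.5% v/v) for 72 hr before fixation. Gain or loss of signal was fitted relative to DMSO.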

[4] = APR_HepG2_MicrotubuleCSK_72hr: Apredica 72-hour HepG2 Assay for Microtubule CSK Stabilty (AID 2282919); settings: HepG2 microtubule cytoskeleton, high-content imaging, actives raise or lower the signal
Outline: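 HepG2 cells were exposed 72 hr to compound at 0.39–200 uM in duplicate (0.5% DMSO final), then fixed and permeabilized. Alpha-tubulin immunofluorescence was imaged by high-content microscopy, with bidirectional fitting against DMSO and taxol as positive control.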

[5] = APR_HepG2_StressKinase_72hr: Apredica 72-hour HepG2 Assay for Stress Kinase (AID 2282921); settings: HepG2 stress kinase (phospho-c-Jun) imaging, actives raise or lower the signal
Outline: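 HepG2 cells treated 72 hr with 0.39–200 uM compound, 0.5% v/v DMSO, duplicate wells. After formaldehyde fixation and Triton permeabilization, stained with anti-phospho-c-Jun (1:500) and Cy3 secondary, imaged at 20x. Fitted in both directions against DMSO.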

[6] = APR_HepG2_p53Act_72hr: Apredica 72-hour HepG2 Assay for p53 Activation (AID 2282923); settings: high-content imaging, actives raise or lower the signal;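 further: average cellular p53 protein immunofluorescence intensity in HepG2 cells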
Outline: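 HepG2 cells exposed 72 h to 0.39–200 uM in 0.5% DMSO, duplicates. Fixed, permeabilized cells immunostained for p53 (Cy5) with Hoechst; imaged at 20x, fluorescence analyzed bidirectionally against DMSO.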

[7] = APR_HepG2_MitoMass_72hr: Apredica 72-hour HepG2 Assay for Mitochondrial Mass (AID 2282924); settings: high-content imaging, actives raise or lower the signal;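 further: MitoTracker Red CMXRos stain intensity per cell imaged as mitochondrial mass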
Outline: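 HepG2 cells dosed 72 hr at 0.39–200 uM (0.5% DMSO), in duplicate. MitoTracker Red CMXRos 250 nM loaded 30 min before formaldehyde fixation; high-content fluorescence imaging, bidirectional fit versus DMSO.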

[8] = ATG_CRE_CIS: Attagene CIS-FACTORIAL HepG2 Assay for human cAMP Responsive Element (CRE) binding protein 3 (AID 2282926); settings: HepG2 CRE cis-reporter, Attagene multiplexed mRNA; actives raise or lower the signal
Outline: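 Human liver HepG2, transient MRTU transfection, 24 h compound exposure. Total RNA → oligo(dT) RT → PCR → 6-FAM primer extension → HpaI cut → CE. Activity called both directions vs DMSO.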

[9] = biological target: CCAAT/enhancer-binding protein beta (Homo sapiens) (UniProt P17676); test: ATG_C_EBP_CIS: Attagene CIS-FACTORIAL HepG2 Assay for human CCAAT/Enhancer Binding Protein (C/EBP) beta (AID 2282927); settings: HepG2 Attagene cis-factorial transcription factor reporter; actives raise or lower the signal
Chain of CCAAT/enhancer-binding protein beta (Homo sapiens) (P17676 whole entry, looked up): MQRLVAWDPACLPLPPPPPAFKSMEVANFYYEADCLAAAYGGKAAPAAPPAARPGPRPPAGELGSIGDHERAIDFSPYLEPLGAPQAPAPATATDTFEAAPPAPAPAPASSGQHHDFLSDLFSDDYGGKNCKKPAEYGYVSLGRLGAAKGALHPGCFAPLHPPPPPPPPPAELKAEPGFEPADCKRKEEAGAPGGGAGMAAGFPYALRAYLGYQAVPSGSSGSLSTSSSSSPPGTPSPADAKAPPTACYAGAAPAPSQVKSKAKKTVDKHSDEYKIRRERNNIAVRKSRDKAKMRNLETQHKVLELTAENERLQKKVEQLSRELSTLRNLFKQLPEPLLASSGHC
Outline: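 HepG2, transient MRTU transfection, 24 h treatment. RT-PCR plus CE fluorescence; DMSO negative control, bidirectional fit.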

[10] = ATG_CMV_CIS: Attagene CIS-FACTORIAL HepG2 Assay for human CMV (Internal Marker) (AID 2282928); settings: HepG2 CMV promoter reporter, transcription factor profiling; actives raise or lower the signal;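 further: endpoint acts as a background internal control marker rather than a target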
Outline: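 CMV internal-marker background readout in transiently transfected HepG2 cells bearing cis-regulated reporter units. Reporter mRNA is measured 24 h after dosing by RT-PCR and capillary electrophoresis, with bidirectional fitting against DMSO.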

[11] = ATG_DR4_LXR_CIS: Attagene CIS-FACTORIAL HepG2 Assay for human Liver X Receptor (LXR), DR4 submotif (AID 2282929); settings: HepG2 Attagene DR4 cis-reporter, mRNA transcription; actives raise or lower the signal
Outline: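 Fluorescence intensity of labelled reporter cDNA fragments, separated by capillary electrophoresis, gives the signal. HepG2 cells bearing cis-regulated reporter constructs were treated 24 h; activity fitted bidirectionally relative to DMSO negative control.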

[12] = ATG_AP_1_CIS: Attagene CIS-FACTORIAL HepG2 Assay for human Activator Protein 1 (AP-1) (AID 2282931); settings: HepG2 Attagene cis-factorial AP-1 reporter mRNA; actives raise or lower the signal
Outline: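 Multiplexed HepG2 reporter assay, 24 h dosing. mRNA induction detected by RT-PCR plus capillary electrophoresis. Activity fitted in both directions against DMSO.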

[13] = ATG_AP_2_CIS: Attagene CIS-FACTORIAL HepG2 Assay for human Activator Protein 2 (AP-2) (AID 2282932); settings: HepG2 AP-2 cis-reporter, Attagene transcription factor profiling; actives raise or lower the signal
Outline: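 HepG2 cells transiently transfected with cis-element reporter units and exposed for 24 h. Reporter mRNA measured by RT-PCR, FAM labelling, HpaI digestion and capillary electrophoresis. Changes in either direction fitted relative to DMSO.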

[14] = ATG_BRE_CIS: Attagene CIS-FACTORIAL HepG2 Assay for human Bone Morphogenetic Protein (BMP) Response Element (BRE) (AID 2282933); settings: HepG2 BMP response element reporter, Attagene transcription factor profiling; actives raise or lower the signal
Outline: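 Endogenous transcription factor activity read in transiently transfected HepG2 cells after 24 h chemical exposure. Bidirectional curve fitting against DMSO; readout is reporter transcript level by RT-PCR with capillary electrophoresis of labelled products.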

[15] = biological target: Retinoic acid receptor alpha (Homo sapiens) (UniProt P10276); test: ATG_DR5_RAR_CIS: Attagene CIS-FACTORIAL HepG2 Assay for human Retinoic Acid Receptor Alpha (RARE), DR5 submotif (AID 2282934); settings: HepG2 Attagene cis-factorial RARE DR5 reporter, mRNA; actives raise or lower the signal
Chain of Retinoic acid receptor alpha (Homo sapiens) (P10276 whole entry, looked up): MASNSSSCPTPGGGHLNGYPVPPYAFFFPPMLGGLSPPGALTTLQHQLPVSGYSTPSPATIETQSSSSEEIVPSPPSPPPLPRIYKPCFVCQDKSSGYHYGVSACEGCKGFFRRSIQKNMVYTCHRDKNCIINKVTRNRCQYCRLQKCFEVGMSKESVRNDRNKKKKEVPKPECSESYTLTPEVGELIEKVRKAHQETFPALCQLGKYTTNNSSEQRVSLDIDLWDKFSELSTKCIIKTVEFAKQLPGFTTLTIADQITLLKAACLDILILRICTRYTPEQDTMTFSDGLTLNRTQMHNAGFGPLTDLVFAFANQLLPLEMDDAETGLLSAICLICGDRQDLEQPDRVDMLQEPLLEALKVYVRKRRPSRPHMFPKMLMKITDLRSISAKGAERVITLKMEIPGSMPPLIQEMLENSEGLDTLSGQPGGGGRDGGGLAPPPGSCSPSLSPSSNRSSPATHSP
Outline: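 After 24 h of chemical exposure, transiently transfected HepG2 cells were lysed for total RNA; the DR5-regulated reporter transcript was quantified via RT-PCR and capillary electrophoresis, with activity fitted bidirectionally against DMSO.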

[16] = biological target: Transcription factor E2F1 (Homo sapiens) (UniProt Q01094); test: ATG_E2F_CIS: Attagene CIS-FACTORIAL HepG2 Assay for human E2F Transcription Factor 1 (AID 2282935); settings: HepG2 Attagene cis-reporter, E2F reporter RNA transcripts; actives raise or lower the signal
Chain of Transcription factor E2F1 (Homo sapiens) (Q01094 whole entry, looked up): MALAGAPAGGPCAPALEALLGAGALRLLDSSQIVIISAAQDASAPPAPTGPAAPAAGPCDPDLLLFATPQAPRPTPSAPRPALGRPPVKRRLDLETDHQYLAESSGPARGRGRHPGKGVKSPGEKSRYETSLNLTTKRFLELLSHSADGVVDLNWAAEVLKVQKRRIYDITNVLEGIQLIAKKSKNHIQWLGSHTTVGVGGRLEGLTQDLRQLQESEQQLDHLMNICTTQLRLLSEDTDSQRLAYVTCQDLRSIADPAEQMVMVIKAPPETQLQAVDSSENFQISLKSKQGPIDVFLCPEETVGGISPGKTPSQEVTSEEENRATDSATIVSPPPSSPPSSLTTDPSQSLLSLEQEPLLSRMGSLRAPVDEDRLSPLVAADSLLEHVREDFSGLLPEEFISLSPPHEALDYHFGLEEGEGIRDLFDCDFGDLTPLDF
Outline: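 Endogenous E2F1 activity read through cis-promoter reporter units transfected into HepG2. After 24 h compound treatment, reporter mRNA measured by RT-PCR, HpaI digestion and capillary electrophoresis. Bidirectional fit versus DMSO.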

[17] = APR_HepG2_StressKinase_24hr: Apredica 24-hour HepG2 Assay for Stress Kinase (AID 2282922); settings: HepG2 stress kinase (phospho-c-Jun) imaging, actives raise or lower the signal
Outline: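 HepG2 cells exposed 24 h to 0.39–200 uM compound in duplicate (0.5% v/v DMSO final). Cells fixed in 3.7% formaldehyde, permeabilized and immunostained for phospho-c-Jun; read by high-content fluorescence imaging, fitted bidirectionally against DMSO.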

[18] = APR_HepG2_NuclearSize_72hr: Apredica 72-hour HepG2 Assay for Nuclear Size (AID 2282925); settings: high-content imaging, actives raise or lower the signal
Outline: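 HepG2 cells dosed 72 h at 0.39–200 uM (10 concentrations, duplicate) in 0.5% v/v DMSO final. Fixed, Hoechst 33342-stained nuclei imaged; nuclear diameter measured by automated image analysis. Bidirectional fit versus DMSO.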

[19] = biological target: Aryl hydrocarbon receptor (Homo sapiens) (UniProt P35869); test: ATG_Ahr_CIS: Attagene CIS-FACTORIAL HepG2 Assay for human Aryl Hydrocarbon Receptor (Ahr) (AID 2282930); settings: HepG2 AhR cis-factorial reporter transcription; actives raise or lower the signal
Chain of Aryl hydrocarbon receptor (Homo sapiens) (P35869 whole entry, looked up): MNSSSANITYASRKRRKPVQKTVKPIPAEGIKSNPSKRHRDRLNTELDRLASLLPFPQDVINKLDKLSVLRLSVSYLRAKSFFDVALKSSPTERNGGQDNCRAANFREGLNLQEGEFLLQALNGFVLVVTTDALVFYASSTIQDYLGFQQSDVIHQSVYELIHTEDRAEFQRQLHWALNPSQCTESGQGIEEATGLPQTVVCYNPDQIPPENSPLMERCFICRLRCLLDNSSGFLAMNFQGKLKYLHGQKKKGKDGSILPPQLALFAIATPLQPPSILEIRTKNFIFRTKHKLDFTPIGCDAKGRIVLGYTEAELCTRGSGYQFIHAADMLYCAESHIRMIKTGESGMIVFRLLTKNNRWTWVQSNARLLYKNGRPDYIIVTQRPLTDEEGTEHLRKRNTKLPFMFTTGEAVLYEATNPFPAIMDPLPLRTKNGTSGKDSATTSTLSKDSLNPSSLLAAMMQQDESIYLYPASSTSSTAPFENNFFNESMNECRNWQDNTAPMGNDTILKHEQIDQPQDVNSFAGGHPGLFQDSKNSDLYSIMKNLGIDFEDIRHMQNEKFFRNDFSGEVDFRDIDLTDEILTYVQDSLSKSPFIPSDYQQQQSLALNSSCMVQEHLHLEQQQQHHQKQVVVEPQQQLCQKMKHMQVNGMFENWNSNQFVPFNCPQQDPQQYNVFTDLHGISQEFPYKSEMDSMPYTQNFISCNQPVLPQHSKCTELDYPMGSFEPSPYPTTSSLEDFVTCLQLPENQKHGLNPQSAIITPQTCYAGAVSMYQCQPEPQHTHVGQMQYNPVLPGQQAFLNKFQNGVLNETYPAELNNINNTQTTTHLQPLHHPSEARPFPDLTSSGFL
Outline: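 Endogenous factor activity is tracked through cis-promoter reporter units transfected into HepG2 cells. Transcript levels at 24 h are read by fluorescent RT-PCR and capillary electrophoresis, with activity in either direction scored relative to DMSO.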

Measured: AC50

CC(C)(O)c1ccc(CNC(=O)c2cccnc2Oc2ccc(F)cc2)cc1
inactive: [1] | [2] | [3] | [4] | [5] | [6] | [7] | [8] | [9] | [10] | [12] | [13] | [14] | [15] | [16]
active: [11] 184 nM

CC(C)c1cccc(C(C)C)c1
inactive: [1] | [2] | [3] | [4] | [5] | [17] | [7] | [18] | [8] | [9] | [10] | [11] | [19] | [12] | [13] | [14] | [15] | [16]

O=C(NS(=O)(=O)/C=C/c1cccs1)c1ccc(F)cc1Br
inactive: [1] | [2] | [3] | [4] | [5] | [7] | [18] | [8] | [9] | [10] | [11] | [19] | [12] | [13] | [14] | [15] | [16]

CC(=O)CC(c1ccccc1)c1c(O)c2ccccc2oc1=O (stereo unspecified)
inactive: [1] | [2] | [3] | [4] | [5] | [7] | [8] | [9] | [10] | [11] | [13] | [14] | [16]

Nc1nc(=S)c2[nH]cnc2[nH]1
active: [1] 30.5 µM | [3] 21 µM | [9] 100 µM | [10] 19 µM | [12] 12 µM
inactive: [2] | [4] | [5] | [7] | [8] | [11] | [13] | [14] | [15]

CCCCC(CC)COC(=O)CCCCCCCC(=O)OCC(CC)CCCC (stereo unspecified)
inactive: [1] | [2] | [3] | [4] | [5] | [6] | [7] | [18] | [8] | [9] | [10] | [11] | [13] | [14]

CSc1ccc(Oc2ccc(S(N)(=O)=O)cc2CN(C)C)cc1C
inactive: [1] | [2] | [3] | [4] | [5] | [17] | [7] | [18] | [8] | [9] | [10] | [11] | [12] | [14] | [16]
active: [13] 26.8 µM

OCC(CO)n1cnc(-c2ccc(F)cc2)c1-c1ccnc(Oc2ccccc2)n1
inactive: [1] | [2] | [3] | [4] | [5] | [6] | [7] | [8] | [9] | [10] | [11] | [19] | [12] | [13] | [14] | [16]

CC(=O)OC1CC(C)OC(C)O1 (stereo unspecified)
inactive: [1] | [2] | [3] | [4] | [5] | [17] | [7] | [18] | [8] | [9] | [10] | [11] | [12] | [13] | [14] | [15]

NC1CCCCC1
inactive: [1] | [2] | [3] | [4] | [5] | [7] | [8] | [9] | [10] | [11] | [13] | [14] | [15]

S=c1[nH]c2ccccc2s1
active: [2] 97.3 µM | [10] 100 µM | [14] 7.98 µM
inactive: [1] | [3] | [4] | [5] | [17] | [6] | [7] | [8] | [9] | [11] | [13] | [15] | [16]

CC(=O)O
active: [1] 92 µM | [2] 100 µM | [3] 92.8 µM | [7] 0.0355 µM
inactive: [4] | [5] | [18] | [8] | [9] | [10] | [11] | [19] | [12] | [13] | [14] | [16]

OCC(O)CO
inactive: [1] | [2] | [3] | [4] | [5] | [6] | [7]

COc1ccc(OC(F)(F)F)cc1CN[C@H]1CCCN[C@H]1c1ccccc1
active: [1] 28.3 µM | [2] 55.9 µM | [3] 17.7 µM | [5] 28.8 µM | [6] 24.3 µM | [7] 62.3 µM
inactive: [4] | [18] | [8] | [9] | [10] | [11] | [12] | [13] | [14]

O=C1NC(=O)C(c2ccccc2)(c2ccccc2)N1
inactive: [1] | [2] | [3] | [4] | [5] | [7] | [8] | [9] | [10] | [11] | [12] | [13] | [14] | [16]
